The record followed here is ChEMBL document CHEMBL1961873, “Compounds: GSK PKIS; Assays: Nanosyn kinase panel” (2012).

Test [1] addresses Leukocyte tyrosine kinase receptor (Homo sapiens) (UniProt P29376). The following applies: at 1 µM.
For test [2], the target named is Tyrosine-protein kinase Lyn (Homo sapiens) (UniProt P07948). The note with it: at 0.1 µM.
The target is the same in test [3]. The following applies: at 1 µM.
For test [4] the target is unchanged. The following applies: at 0.1 µM. This is another data set of the same source.
The target is the same in test [5]. The note with it: at 1 µM. The source holds these as a separate data set.
For test [6], the target named is T1, Tyrosine-protein kinase Mer (Homo sapiens) (UniProt Q12866).
T1 sequence (whole entry): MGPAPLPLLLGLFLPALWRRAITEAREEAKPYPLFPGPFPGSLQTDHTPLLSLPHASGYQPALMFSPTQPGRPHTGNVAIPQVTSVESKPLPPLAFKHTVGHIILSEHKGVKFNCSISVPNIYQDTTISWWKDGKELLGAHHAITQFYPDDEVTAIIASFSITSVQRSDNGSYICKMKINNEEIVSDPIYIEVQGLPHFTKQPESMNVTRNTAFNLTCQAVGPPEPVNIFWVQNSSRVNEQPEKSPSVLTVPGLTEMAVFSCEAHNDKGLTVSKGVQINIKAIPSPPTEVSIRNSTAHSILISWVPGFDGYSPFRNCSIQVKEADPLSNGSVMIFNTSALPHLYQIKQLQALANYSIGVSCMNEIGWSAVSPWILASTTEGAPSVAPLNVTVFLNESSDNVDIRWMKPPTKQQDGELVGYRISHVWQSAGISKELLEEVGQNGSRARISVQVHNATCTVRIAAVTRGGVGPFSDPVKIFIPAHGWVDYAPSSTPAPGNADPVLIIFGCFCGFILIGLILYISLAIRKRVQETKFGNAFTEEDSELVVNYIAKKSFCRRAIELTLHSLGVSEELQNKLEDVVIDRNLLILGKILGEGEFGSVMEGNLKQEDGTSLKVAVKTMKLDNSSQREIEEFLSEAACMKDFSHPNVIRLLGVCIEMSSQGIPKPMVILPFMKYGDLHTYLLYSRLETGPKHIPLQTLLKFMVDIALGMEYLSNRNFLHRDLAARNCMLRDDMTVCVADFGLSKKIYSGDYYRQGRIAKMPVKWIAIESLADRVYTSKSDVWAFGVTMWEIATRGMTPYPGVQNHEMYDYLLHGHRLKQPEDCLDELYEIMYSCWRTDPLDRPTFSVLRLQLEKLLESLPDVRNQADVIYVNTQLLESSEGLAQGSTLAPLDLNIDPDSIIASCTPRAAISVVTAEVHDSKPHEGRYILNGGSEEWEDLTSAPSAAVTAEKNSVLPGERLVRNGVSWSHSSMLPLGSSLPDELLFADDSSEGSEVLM
The note with it: at 0.1 µM.

For test [7], the target named is T1, Tyrosine-protein kinase Mer (Homo sapiens). The note with it: at 1 µM.
Test [8] concerns the target Hepatocyte growth factor receptor (Homo sapiens) (UniProt P08581). The following applies: at 0.1 µM.
The target is the same in test [9]. The note with it: at 1 µM.
Test [10] has as its target T2, Muscle, skeletal receptor tyrosine-protein kinase (Homo sapiens) (UniProt O15146).
T2 sequence (whole entry): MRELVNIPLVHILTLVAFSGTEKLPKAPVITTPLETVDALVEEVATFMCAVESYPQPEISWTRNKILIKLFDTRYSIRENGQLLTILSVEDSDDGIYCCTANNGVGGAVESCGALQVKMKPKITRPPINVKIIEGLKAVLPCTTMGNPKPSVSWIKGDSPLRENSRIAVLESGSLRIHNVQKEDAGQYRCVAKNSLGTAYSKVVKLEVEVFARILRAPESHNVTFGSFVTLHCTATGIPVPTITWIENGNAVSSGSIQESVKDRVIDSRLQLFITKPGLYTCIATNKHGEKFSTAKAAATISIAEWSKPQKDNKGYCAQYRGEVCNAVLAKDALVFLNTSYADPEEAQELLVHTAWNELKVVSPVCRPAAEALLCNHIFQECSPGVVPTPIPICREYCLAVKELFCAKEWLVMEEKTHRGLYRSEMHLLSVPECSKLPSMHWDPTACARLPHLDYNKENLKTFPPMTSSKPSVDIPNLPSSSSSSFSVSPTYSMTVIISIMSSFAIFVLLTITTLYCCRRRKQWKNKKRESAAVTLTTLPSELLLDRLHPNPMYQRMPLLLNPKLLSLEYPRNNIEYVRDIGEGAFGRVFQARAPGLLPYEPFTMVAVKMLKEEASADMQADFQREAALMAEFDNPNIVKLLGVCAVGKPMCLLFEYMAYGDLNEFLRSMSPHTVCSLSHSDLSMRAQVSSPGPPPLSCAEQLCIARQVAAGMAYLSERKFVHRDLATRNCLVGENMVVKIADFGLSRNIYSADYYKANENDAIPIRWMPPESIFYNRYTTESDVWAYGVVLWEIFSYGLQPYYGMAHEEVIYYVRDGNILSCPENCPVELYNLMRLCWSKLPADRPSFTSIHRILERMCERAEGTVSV
The following applies: at 0.1 µM.

The target in test [11] is T2, Muscle, skeletal receptor tyrosine-protein kinase (Homo sapiens). The following applies: at 1 µM.
The target in test [12] is Platelet-derived growth factor receptor alpha (Homo sapiens) (UniProt P16234). The note with it: at 0.1 µM.
The target is the same in test [13]. The note with it: at 1 µM.
For test [14], the system named is Platelet-derived growth factor receptor alpha (Homo sapiens), P16234 [D842V]. The note with it: at 0.1 µM.
Platelet-derived growth factor receptor alpha (Homo sapiens), P16234 [D842V], sequence (P16234 whole entry D842V): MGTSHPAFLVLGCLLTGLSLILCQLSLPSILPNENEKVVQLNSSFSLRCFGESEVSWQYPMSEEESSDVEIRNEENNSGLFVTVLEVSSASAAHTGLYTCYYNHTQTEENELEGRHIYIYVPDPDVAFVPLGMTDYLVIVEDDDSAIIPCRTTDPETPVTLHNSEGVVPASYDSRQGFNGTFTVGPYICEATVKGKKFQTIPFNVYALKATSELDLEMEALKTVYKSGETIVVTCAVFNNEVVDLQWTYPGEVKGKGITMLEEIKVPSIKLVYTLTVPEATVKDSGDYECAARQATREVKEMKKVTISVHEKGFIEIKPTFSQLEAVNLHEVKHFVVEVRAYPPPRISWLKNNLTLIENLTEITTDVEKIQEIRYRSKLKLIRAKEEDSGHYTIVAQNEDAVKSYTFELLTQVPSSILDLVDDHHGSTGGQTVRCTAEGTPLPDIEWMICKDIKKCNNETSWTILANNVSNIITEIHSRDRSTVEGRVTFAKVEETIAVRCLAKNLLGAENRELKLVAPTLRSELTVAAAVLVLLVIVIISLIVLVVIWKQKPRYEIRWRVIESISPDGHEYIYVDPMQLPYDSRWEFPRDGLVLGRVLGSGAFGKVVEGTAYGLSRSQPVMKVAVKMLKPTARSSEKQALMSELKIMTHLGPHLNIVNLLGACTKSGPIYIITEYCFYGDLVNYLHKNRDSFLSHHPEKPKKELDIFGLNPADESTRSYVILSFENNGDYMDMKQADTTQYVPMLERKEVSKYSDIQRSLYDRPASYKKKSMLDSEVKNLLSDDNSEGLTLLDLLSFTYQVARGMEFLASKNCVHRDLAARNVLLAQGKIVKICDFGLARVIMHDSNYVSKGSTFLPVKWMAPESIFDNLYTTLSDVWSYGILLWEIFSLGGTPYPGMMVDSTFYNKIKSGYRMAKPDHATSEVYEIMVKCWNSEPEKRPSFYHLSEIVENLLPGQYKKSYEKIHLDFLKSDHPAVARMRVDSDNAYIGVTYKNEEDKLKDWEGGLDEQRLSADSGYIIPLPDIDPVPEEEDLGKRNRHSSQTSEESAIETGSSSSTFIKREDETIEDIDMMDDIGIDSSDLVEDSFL
The test system is the same in test [15]. The following applies: at 1 µM.
For test [16], the system named is Platelet-derived growth factor receptor alpha (Homo sapiens), P16234 [T674I]. The following applies: at 0.1 µM.
Platelet-derived growth factor receptor alpha (Homo sapiens), P16234 [T674I], sequence (P16234 whole entry T674I): as the sequence (P16234 whole entry D842V) above, with T674I, V842D counted along it
Test [17] has the same test system. The note with it: at 1 µM.
Test [18] has as its system Platelet-derived growth factor receptor alpha (Homo sapiens), P16234 [V561D]. The following applies: at 0.1 µM.
Test [19] shares this test system. The note with it: at 1 µM.
Test [20] addresses Platelet-derived growth factor receptor beta (Homo sapiens) (UniProt P09619). The note with it: at 0.1 µM.

Each structure is given as a SMILES string.

Hepatocyte growth factor receptor (Homo sapiens), sequence (P08581 whole entry): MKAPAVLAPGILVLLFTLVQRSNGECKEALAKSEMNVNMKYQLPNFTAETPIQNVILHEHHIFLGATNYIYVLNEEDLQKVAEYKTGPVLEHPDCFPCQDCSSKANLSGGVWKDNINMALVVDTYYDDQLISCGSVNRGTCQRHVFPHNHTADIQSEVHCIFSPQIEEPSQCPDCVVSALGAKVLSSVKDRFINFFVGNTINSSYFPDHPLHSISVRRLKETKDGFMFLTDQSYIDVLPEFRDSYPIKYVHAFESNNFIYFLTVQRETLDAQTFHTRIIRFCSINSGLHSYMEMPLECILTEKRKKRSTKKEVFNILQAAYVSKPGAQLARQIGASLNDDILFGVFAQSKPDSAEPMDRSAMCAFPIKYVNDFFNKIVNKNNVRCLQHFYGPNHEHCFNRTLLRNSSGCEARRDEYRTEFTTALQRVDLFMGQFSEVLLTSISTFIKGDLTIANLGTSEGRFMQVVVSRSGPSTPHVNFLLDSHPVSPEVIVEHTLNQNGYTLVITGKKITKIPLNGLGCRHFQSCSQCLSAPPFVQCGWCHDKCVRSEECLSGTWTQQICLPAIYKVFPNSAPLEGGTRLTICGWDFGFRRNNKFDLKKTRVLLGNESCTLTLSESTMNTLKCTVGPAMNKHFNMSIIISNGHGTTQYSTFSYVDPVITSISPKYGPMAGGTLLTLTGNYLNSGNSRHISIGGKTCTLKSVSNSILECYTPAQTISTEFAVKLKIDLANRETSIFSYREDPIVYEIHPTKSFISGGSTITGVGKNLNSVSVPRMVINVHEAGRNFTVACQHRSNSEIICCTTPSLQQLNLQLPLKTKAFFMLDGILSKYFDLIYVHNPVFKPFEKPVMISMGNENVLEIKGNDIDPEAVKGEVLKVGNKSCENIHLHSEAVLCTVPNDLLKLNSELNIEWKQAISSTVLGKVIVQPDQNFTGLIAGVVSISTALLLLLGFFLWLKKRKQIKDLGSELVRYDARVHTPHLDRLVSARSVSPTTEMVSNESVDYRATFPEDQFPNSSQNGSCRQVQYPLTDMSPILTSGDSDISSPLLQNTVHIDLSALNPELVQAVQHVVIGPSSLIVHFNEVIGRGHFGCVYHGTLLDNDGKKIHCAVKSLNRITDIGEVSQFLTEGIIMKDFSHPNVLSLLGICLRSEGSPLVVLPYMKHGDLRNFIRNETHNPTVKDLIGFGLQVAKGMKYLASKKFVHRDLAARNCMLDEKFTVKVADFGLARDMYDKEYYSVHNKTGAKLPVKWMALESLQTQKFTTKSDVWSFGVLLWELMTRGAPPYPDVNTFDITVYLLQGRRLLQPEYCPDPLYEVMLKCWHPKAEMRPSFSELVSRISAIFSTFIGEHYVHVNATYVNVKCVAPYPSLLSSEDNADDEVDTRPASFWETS
Tyrosine-protein kinase Lyn (Homo sapiens), sequence (P07948 2-512 limits assumed): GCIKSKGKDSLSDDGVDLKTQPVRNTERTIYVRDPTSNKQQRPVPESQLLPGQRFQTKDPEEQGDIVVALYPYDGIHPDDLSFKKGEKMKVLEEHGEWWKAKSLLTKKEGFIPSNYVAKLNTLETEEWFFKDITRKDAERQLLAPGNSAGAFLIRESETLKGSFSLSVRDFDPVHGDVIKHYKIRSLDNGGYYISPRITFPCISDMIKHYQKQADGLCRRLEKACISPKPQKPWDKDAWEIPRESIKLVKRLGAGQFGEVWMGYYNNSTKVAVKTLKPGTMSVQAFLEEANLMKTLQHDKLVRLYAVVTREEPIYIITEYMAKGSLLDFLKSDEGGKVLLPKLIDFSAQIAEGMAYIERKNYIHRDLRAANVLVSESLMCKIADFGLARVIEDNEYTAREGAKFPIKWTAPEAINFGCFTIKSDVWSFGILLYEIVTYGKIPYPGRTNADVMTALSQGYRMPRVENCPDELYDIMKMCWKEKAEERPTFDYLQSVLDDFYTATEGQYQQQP
Leukocyte tyrosine kinase receptor (Homo sapiens), sequence (P29376 whole entry): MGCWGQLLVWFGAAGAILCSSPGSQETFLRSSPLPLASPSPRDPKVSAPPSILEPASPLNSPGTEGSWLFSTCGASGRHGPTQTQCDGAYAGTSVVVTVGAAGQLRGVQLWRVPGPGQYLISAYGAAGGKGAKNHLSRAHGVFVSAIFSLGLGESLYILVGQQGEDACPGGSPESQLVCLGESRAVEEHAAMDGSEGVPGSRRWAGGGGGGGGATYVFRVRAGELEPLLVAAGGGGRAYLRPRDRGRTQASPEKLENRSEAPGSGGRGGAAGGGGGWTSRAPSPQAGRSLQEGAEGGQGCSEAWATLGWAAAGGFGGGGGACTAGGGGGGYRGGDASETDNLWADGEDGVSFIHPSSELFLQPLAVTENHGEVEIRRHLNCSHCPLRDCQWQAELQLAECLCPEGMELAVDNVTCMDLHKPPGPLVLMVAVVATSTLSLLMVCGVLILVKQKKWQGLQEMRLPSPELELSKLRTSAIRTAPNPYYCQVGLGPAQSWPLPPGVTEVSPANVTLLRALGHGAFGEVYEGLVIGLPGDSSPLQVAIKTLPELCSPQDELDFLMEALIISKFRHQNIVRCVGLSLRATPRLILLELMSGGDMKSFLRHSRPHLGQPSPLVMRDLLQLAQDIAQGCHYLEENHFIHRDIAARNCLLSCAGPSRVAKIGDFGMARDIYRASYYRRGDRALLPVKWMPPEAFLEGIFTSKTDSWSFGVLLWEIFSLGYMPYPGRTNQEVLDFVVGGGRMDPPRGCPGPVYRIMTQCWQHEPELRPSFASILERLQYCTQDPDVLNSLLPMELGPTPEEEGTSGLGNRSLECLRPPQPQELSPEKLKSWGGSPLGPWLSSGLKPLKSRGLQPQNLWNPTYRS

A word on the inhibition: it is the change of the read-out against control, counted positive when it falls. Regarding `O=C1Nc2ccccc2/C1=C/Nc1ccc2[nH]c(=O)[nH]c2c1`, the inhibition in [1] amounted to 13.2%; in [2], 10.5%; in test [3] it was 30.1%; in test [4], 7.45%; in test [5], 23.2%; in [6] it was 1.74%. Further, the inhibition was 7.93% in test [7]; 7.49% in [8]; 14.8% in [9]; 6.75% in test [10]; 29.5% in [11]; 26.1% in test [12]. The inhibition is 65.3% in test [13]; 18% in test [14]; 69.2% in test [15]; 18.2% in test [16]; 80.1% in [17]; 26.1% in [18]. Further, the inhibition in [19] came to 69.8%; in test [20] it was 19.7%.
In the case of `NS(=O)(=O)c1cccc(-c2cc3ccncc3cc2OCc2ccccc2)c1`, the inhibition in [1] is 1.46%; in test [2], 5.16%; in test [3], 6.45%; in test [4], 2.95%; in [5], 3.74%; in test [6], 4.79%. For the same molecule, the inhibition in test [7] came to 8.95%; in [8], 3.75%; in test [9], 4.68%; in [10] it was 0.26%; in test [11] it was 4.58%; in test [12], 13.6%. In addition, the inhibition in [13] amounted to 17.2%; in [14], 2.28%; in test [15] it was 4.36%; in [16], 14.8%; in test [17], 6.72%; in test [18] it was 2.61%. Besides, the inhibition in test [19] turned out to be 9.52%; in test [20] it was 7.66%.
With `COC(=O)Nc1nc2cc(Oc3ccc(NC(=O)Nc4cccc(Br)c4)cc3)ccc2[nH]1`, the inhibition in [1] was found to be 3.57%; in test [2] it was 9.62%; in test [3], 15.2%; in test [4] it was 7.97%; in [5] it was 13.8%; in test [6] it was 1.37%. Also, the inhibition in [7] turned out to be 3.46%; in [8] it was 3.78%; in test [9], 6.03%; in test [10] it was 22.3%; in test [11], 49.3%; in test [12], 75.2%. In addition, the inhibition worked out at 87.4% in test [13]; 5.64% in test [14]; 13.8% in [15]; 83.8% in test [16]; 98.1% in test [17]; 84% in test [18]. Moreover, the inhibition was 94.6% in [19] and 17.4% in [20].
Regarding `[O-][S+]1CCN(Cc2ccc(-c3ccc4ncnc(Nc5ccc(OCc6ccccc6)c(Cl)c5)c4c3)o2)CC1`, the inhibition was 7.75% in test [1]; 1.18% in test [2]; 6.07% in test [3]; -1.3% in test [4]; 3.42% in test [5]; 7.08% in test [6]. Besides, the inhibition in test [7] was 48.2%; in [8] it was 3.11%; in [9], 5.04%; in [10] it was 1.43%; in [11], 1.01%; in [12], 6.03%. In addition, the inhibition was found to be 11.8% in [13]; 0.45% in test [14]; 1.95% in test [15]; 3.64% in test [16]; 7.9% in test [17]; 3.07% in test [18]. The inhibition turned out to be 6.09% in test [19] and 3.07% in [20].
Turning to `CC(C)c1ccc(Nc2nccc(-c3cnn4ncccc34)n2)cc1`, the inhibition in test [1] is 10.6%; in [2], 4.07%; in test [3] it was 7.45%; in [4] it was 2.28%; in test [5], 4.7%; in test [6], 1.42%. Moreover, the inhibition is 7.98% in test [7]; 4.89% in [8]; 13.5% in test [9]; 3.14% in [10]; 8.57% in [11]; 13% in test [12]. Further, the inhibition in test [13] is 43.5%; in test [14], 6.98%; in test [15], 43%; in test [16] it was 12.4%; in [17], 63.6%; in test [18] it was 18.9%. The inhibition came out at 55.2% in test [19] and 9.63% in test [20].
In the case of `CN(C)CCCn1c(-c2nonc2N)nc2cnccc21`, the inhibition was found to be 2.08% in test [1]; 4.87% in test [2]; 6.51% in test [3]; 3.03% in [4]; 2.22% in test [5]; 2.17% in test [6]. Also, the inhibition was 1.41% in test [7]; 6.53% in test [8]; 5.18% in [9]; -0.43% in test [10]; 4.01% in test [11]; 6.93% in test [12]. Further, the inhibition stood at 8.22% in [13]; 2.47% in test [14]; 3.67% in test [15]; 4.13% in [16]; 7.54% in test [17]; 1.59% in [18]. The results for the inhibition in test [19] and in test [20] were 4.37% and 5.05%, respectively.
